The source of these data is the supplement of paper PMC10037445.

Molecules are shown by their SMILES. Values joined by “and” are separate entries in the source; they are usually repeats but may differ in a detail not shown here. Equal entries are not always repeated. Whole data set: some 2,900 compounds, median “NF-kB SEAP reporter activity, fold change vs agonist alone” near 0.99, cut for the highest 2% near 2.6. Shown is part of a subset that was picked to be rich in the highest values.

For test [1], the system named is RAW-Dual. The experiment in a line: NF-kB SEAP reporter activity, fold change vs agonist alone; cytotoxicity flag (confluency mask): not cytotoxic; higher = enhanced NF-kB activity. In outline: (§1)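 Reporter activity is given as fold change relative to agonist-alone wells. To measure it, 50 nL of library stock was pin-tooled onto RAW-Dual macrophages (50,000 cells/well, DMEM, 384-well plates), a PRR agonist followed 1 h later, and cells stayed at 37 °C, 5% CO2. Twenty hours on, supernatant was assayed for IRF (QuantiLuc luminescence) and NF-κB (QuantiBlue, 620 nm absorbance), and wells under 70% of agonist-control IncuCyte confluency in both mask sets were marked cytotoxic.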

Test [2] has as its system RAW-Dual. The experiment in a line: NF-kB SEAP reporter activity, fold change vs agonist alone; higher = enhanced NF-kB activity. To be noted: library stock concentration (final ~1000-fold dilution): 10 mM, cytotoxicity flag (confluency mask): not cytotoxic. In outline: as §1
The test system of test [3] is RAW-Dual. The experiment in a line: NF-kB SEAP reporter activity, fold change vs agonist alone; cytotoxicity flag (confluency mask): cytotoxic (confluency <70% of control); higher = enhanced NF-kB activity. The method, boiled down:
as §1

The mark [4] stands for this setting: agonist: ODN 1826 (TLR9) 0.5 ug/mL.
[5] abbreviates: agonist: Pam2CSK4 (TLR2/6) 0.1 ug/mL.
Where [6] appears, read: agonist: Pam3CSK4 (TLR2/1) 0.1 ug/mL.

On to `Cl.N=c1ccn2c(n1)OC1C(O)C(CO)OC12` (stereo not given) (library stock concentration (final ~1000-fold dilution): 10 mM), for which the “NF-kB SEAP reporter activity” value with RAW-Dual [1] (agonist: LPS (TLR4) 0.1 ug/mL) was found to be 1.33; with RAW-Dual [1] (setting [4]), 1.89; in the test on RAW-Dual [1] (setting [5]), 1.4; in the test on RAW-Dual [1] (setting [6]), 1.83.

For the compound `Cl.N=c1ccn2c(n1)OC1C(O)C(CO)OC12` (stereo not given), the “NF-kB SEAP reporter activity” value with RAW-Dual [2] (agonist: Imiquimod (TLR7) […]) stood at 1.8; in the test with RAW-Dual [2] (agonist: MPLA (TLR4) […]) it was 1.42.

`Brc1ccc(CCCCn2ccnc2)cc1` (library stock concentration (final ~1000-fold dilution): 10 mM): the “NF-kB SEAP reporter activity” value in the test with RAW-Dual [1] (agonist: LPS (TLR4) 0.1 ug/mL) is 0.672 and 0.736; in the test on RAW-Dual [1] (setting [4]), 0.566 and 0.595; in the test on RAW-Dual [1] (setting [5]) it was 0.493 and 0.552; in the test with RAW-Dual [1] (setting [6]), 0.585 and 0.645.

Regarding `CN(C)C(=O)CCSC(SCCC(=O)O)c1cccc(C=Cc2ccc3ccc(Cl)cc3n2)c1` (stereo not given) (library stock concentration (final ~1000-fold dilution): 10 mM), the “NF-kB SEAP reporter activity” value in the test on RAW-Dual [1] (agonist: LPS (TLR4) 0.1 ug/mL) was determined as 1.5; with RAW-Dual [1] (setting [4]), 1.12; in the test on RAW-Dual [1] (setting [5]), 0.936; with RAW-Dual [1] (setting [6]), 0.945.

`CN(C)C(=O)CCSC(SCCC(=O)O)c1cccc(C=Cc2ccc3ccc(Cl)cc3n2)c1` (stereo not given): the “NF-kB SEAP reporter activity” value stood at 0.973 in the test with RAW-Dual [2] (agonist: Imiquimod (TLR7) […]) and 1.05 in the test with RAW-Dual [2] (agonist: MPLA (TLR4) […]).

Regarding `Cc1cc(N2CCOCC2)ccc1Nc1nc(NC2CCCCC2)c2nc[nH]c2n1` (library stock concentration (final ~1000-fold dilution): 10 mM), the “NF-kB SEAP reporter activity” value stood at 1.44 with RAW-Dual [1] (agonist: LPS (TLR4) 0.1 ug/mL), 0.814 in the test with RAW-Dual [1] (setting [4]), 1 in the test with RAW-Dual [1] (setting [5]) and 0.926 in the test on RAW-Dual [1] (setting [6]).

As to `Cc1cc(N2CCOCC2)cc2[nH]c(-c3c(NCC(O)c4cccc(Cl)c4)cc[nH]c3=O)nc12` (stereo not given) (library stock concentration (final ~1000-fold dilution): 10 mM), the “NF-kB SEAP reporter activity” value stood at 0.682 with RAW-Dual [1] (agonist: LPS (TLR4) 0.1 ug/mL), 3.16 with RAW-Dual [1] (setting [4]), 0.436 with RAW-Dual [1] (setting [5]) and 0.595 in the test on RAW-Dual [1] (setting [6]).

As to `CNC(=O)c1ccccc1Nc1nc(Nc2ccc(N3CCOCC3)cc2OC)ncc1Cl`, the results for the “NF-kB SEAP reporter activity” value in the test on RAW-Dual [2] (agonist: Imiquimod (TLR7) […]) and in the test with RAW-Dual [2] (agonist: MPLA (TLR4) […]) were 0.466 and 0.594, respectively.

For `Cc1cc(N2CCOCC2)ccc1Nc1nc(NC2CCCCC2)c2nc[nH]c2n1`, the entries for the “NF-kB SEAP reporter activity” value in the test on RAW-Dual [2] (agonist: Imiquimod (TLR7) […]) and with RAW-Dual [2] (agonist: MPLA (TLR4) […]) were 0.925 and 1.04, respectively.

As for `CNC(=O)c1ccccc1Nc1nc(Nc2ccc(N3CCOCC3)cc2OC)ncc1Cl` (library stock concentration (final ~1000-fold dilution): 10 mM), the “NF-kB SEAP reporter activity” value in the test with RAW-Dual [1] (agonist: LPS (TLR4) 0.1 ug/mL) amounted to 0.332; in the test on RAW-Dual [1] (setting [4]), 0.296; with RAW-Dual [1] (setting [5]), 0.134; with RAW-Dual [1] (setting [6]), 0.246.

As for `Cc1cc(N2CCOCC2)cc2[nH]c(-c3c(NCC(O)c4cccc(Cl)c4)cc[nH]c3=O)nc12` (stereo not given), the “NF-kB SEAP reporter activity” value amounted to 2.06 in the test with RAW-Dual [2] (agonist: Imiquimod (TLR7) […]) and 0.802 in the test on RAW-Dual [2] (agonist: MPLA (TLR4) […]).

On to `Cl.NC12CC3CC(CC(C3)C1)C2`, for which the “NF-kB SEAP reporter activity” value was determined as 0.884 with RAW-Dual [2] (agonist: Imiquimod (TLR7) […]) and 1.08 with RAW-Dual [2] (agonist: MPLA (TLR4) […]).

On to `Cl.NC12CC3CC(CC(C3)C1)C2` (library stock concentration (final ~1000-fold dilution): 10 mM), for which the “NF-kB SEAP reporter activity” value with RAW-Dual [1] (agonist: LPS (TLR4) 0.1 ug/mL) is 1.03; in the test with RAW-Dual [1] (setting [4]) it was 0.798; in the test with RAW-Dual [1] (setting [5]), 0.873; in the test with RAW-Dual [1] (setting [6]) it was 1.02.

`Cc1ccc(NC(=O)c2ccc(CN3CCN(C)CC3)cc2)cc1Nc1nccc(-c2cccnc2)n1` (library stock concentration (final ~1000-fold dilution): 10 mM): the “NF-kB SEAP reporter activity” value was 1.23 in the test on RAW-Dual [1] (agonist: LPS (TLR4) 0.1 ug/mL), 0.212 with RAW-Dual [1] (setting [4]), 1.55 in the test with RAW-Dual [1] (setting [5]) and 1.42 in the test on RAW-Dual [1] (setting [6]).

With `Nc1ccccc1NC(=O)c1ccc(CNC(=O)OCc2cccnc2)cc1`, the “NF-kB SEAP reporter activity” value in the test on RAW-Dual [2] (agonist: Imiquimod (TLR7) […]) amounted to 0.921; with RAW-Dual [2] (agonist: MPLA (TLR4) […]), 1.06.

Take `Nc1ccccc1NC(=O)c1ccc(CNc2nccc(-c3cccnc3)n2)cc1` (library stock concentration (final ~1000-fold dilution): 10 mM): the “NF-kB SEAP reporter activity” value was 5.7 with RAW-Dual [3] (agonist: LPS (TLR4) 0.1 ug/mL), 3.2 with RAW-Dual [3] (setting [4]), 0.984 in the test with RAW-Dual [3] (setting [5]) and 1.9 in the test with RAW-Dual [3] (setting [6]).
